The nature of assay [1]: qHTS assay for small molecule agonists of retinoid X receptor alpha signaling (AID 588544).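 As to activation: 0% = DMSO basal wells and 100% = reference agonist.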 To be noted: HEK293T RXRa-UAS-bla, beta-lactamase reporter, 18 h; 530 nm emission. On the technique in general: Quantitative high-throughput screening tests each substance at several concentrations.
Assay [2] addresses Retinoic acid receptor RXR-alpha (Homo sapiens) (UniProt P19793). The description is as above. To be noted: HEK293T RXRa-UAS-bla, beta-lactamase reporter, 18 h; series mostly up to 76.7 µM.
Assay [3] concerns the target Thyroid hormone receptor beta (Homo sapiens) (UniProt P10828). The assay is described as follows: qHTS assay for small molecule agonists of thyroid hormone receptor beta signaling (AID 588545).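 Also: 0% = DMSO only and 100% = 10 nM T3.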 To be noted: TR-UAS-bla GripTite HEK 293, beta-lactamase ratio, agonist mode, 18 h, percent of T3 response, DMSO as zero; series mostly up to 76.7 µM. Summed up:
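TR-UAS-bla-GripTite HEK 293 cells in medium with 2% charcoal/dextran FBS, 0.1 mM NEAA and 1 mM sodium pyruvate were treated with titrated compounds for 18 hrs at 37 C. Beta-lactamase reporter was read with CCF4 dye (ex 405, em 460/530 nm); EC50 from Hill fits.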

Assay [4] is described as follows: qHTS assay for small molecule antagonists of retinoid X receptor alpha signaling (AID 588546; active = well fitted inhibition curve with a large enough effect in the signal ratio, with a control signal flat, not every such curve was filed as active; the % refers to the signal ratio;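 also: cells stimulated with 9-cis-retinoic acid as agonist; % is scaled to controls: 0 for no effect and ±100 for the full control effect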). To be noted: HEK293T RXRa-UAS-bla, beta-lactamase ratio, antagonist mode; measured here: W530 green channel, cytotoxicity proxy. In a few lines: (§1)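 Beta-lactamase reporter inhibition, read as CCF4 fluorescence ratio (ex 405, em 460/530 nm) after 2 h at RT. HEK293T UAS-bla cells, 2500/well, were stimulated with 9-cis-RA at 500 or 100 nM final alongside test compound for 18 h at 37 C.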

For assay [5], the target named is Retinoic acid receptor RXR-alpha (Homo sapiens) (UniProt P19793). The description is as above. To be noted: HEK293T RXRa-UAS-bla, beta-lactamase ratio, antagonist mode. Summed up: as §1
Chain of Retinoic acid receptor RXR-alpha (Homo sapiens) (P19793 whole entry, looked up): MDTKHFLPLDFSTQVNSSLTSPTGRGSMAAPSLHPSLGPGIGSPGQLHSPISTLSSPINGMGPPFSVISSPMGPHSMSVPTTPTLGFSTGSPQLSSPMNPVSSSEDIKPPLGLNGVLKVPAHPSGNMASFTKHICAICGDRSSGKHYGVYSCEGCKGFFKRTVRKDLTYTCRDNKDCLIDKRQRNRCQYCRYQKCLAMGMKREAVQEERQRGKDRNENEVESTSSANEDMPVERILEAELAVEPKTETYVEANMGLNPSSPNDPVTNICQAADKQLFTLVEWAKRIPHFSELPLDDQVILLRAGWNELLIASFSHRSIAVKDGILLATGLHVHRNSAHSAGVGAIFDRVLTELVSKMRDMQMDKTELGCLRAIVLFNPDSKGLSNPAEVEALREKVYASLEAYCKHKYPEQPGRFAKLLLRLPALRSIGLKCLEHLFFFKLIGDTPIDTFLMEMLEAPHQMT
The target of assay [6] is Thyroid hormone receptor beta (Homo sapiens) (UniProt P10828). Nature of the assay: qHTS assay for small molecule antagonists of thyroid hormone receptor beta signaling (AID 588547; active = well fitted inhibition curve with a large enough effect in the signal ratio, with a control signal flat, not every such curve was filed as active; the % refers to the signal ratio;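 also: cells stimulated with 0.4 nM T3 agonist during compound exposure; % is scaled to controls: 0 for no effect and ±100 for the full control effect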). To be noted: TR-UAS-bla HEK293, beta-lactamase ratio, antagonist mode, 18 h. In a few lines: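 TR-UAS-bla GripTite HEK293 cells in 2% charcoal/dextran FBS medium were preincubated 4 h at 37 C, given compound (0.59 nM to 92 uM) plus 0.4 nM T3 (final) for 18 h, then CCF4 for 2 h at RT; Hill fit gave IC50.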
Chain of Thyroid hormone receptor beta (Homo sapiens) (P10828 whole entry, looked up): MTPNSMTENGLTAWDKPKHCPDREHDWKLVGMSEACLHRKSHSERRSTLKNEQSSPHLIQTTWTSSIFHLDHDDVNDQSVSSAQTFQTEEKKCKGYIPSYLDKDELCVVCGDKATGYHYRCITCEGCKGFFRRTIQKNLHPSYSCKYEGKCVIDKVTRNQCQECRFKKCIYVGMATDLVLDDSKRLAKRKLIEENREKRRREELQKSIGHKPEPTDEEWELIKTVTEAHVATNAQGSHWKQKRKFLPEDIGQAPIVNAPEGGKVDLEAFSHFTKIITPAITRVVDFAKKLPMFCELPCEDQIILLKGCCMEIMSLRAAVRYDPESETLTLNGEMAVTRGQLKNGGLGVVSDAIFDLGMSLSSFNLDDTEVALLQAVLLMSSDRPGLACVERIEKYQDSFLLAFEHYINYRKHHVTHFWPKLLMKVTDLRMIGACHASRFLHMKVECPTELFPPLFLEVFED

The target of assay [7] is Voltage-gated inwardly rectifying potassium channel KCNH2 (Homo sapiens) (UniProt Q12809). The assay is described as follows: qHTS Assay for Small Molecule Inhibitors of the Human hERG Channel Activity (AID 588834; active = well fitted curve in the direction sought with a large enough effect; an effect the other way counts as inactive or inconclusive;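 also: lower thallium flux fluorescence means stronger hERG block; nearly all actives have a fitted effect of over 50% in size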; also: potency is read from the fitted curve at half-maximal effect). To be noted: U2OS BacMam hERG, FluxOR thallium flux fluorescence; series mostly up to 92.2 µM. Summed up:
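Concentration-response qHTS measuring drop in thallium-sensitive dye signal. U2OS cells carrying BacMam hERG; compound exposure ~10 min, then stimulation buffer and 2 min read at 1 sec intervals.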

Assay [8] is described as follows: qHTS assay for small molecule activators of the p53 signaling pathway (AID 651743; active = well fitted activation curve with a large enough effect in the signal ratio, not every such curve was filed as active; the % refers to the signal ratio; also: % of control where 0% means no effect). To be noted: HCT-116 p53RE-bla, beta-lactamase FRET ratio, 16 h; stronger effect = higher value. Summed up:
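Cell-based beta-lactamase reporter (p53 response elements, HCT-116 background). After a 5-hour preincubation, cells received compound for 16 hours at 37 C; substrate development ran 2 hours at room temperature.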

A short description of assay [9]: qHTS assay for small molecule activators of the nuclear factor-kappa B (NF-kB) signaling pathway (AID 651749; active = well fitted activation curve with a large enough effect in the signal ratio; the % refers to the signal ratio; also: % of control where 0% means no effect). To be noted: NF-kB-bla ME-180 cells, beta-lactamase FRET ratio, 16 h; stronger effect = higher value. In a few lines: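 Screening used 2,000 ME-180 reporter cells per well exposed to pinned compound (23 nL) or DMSO; after 16 hr at 37C, beta-lactamase expression under NF-kB control was assessed through FRET.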

The nature of assay [10]: qHTS assay for small molecule disruptors of the mitochondrial membrane potential - 1 hr assay (AID 651754). Also: % is scaled to controls: 0 for no effect and ±100 for the full control effect; nearly all actives have a fitted effect of over 35% in size. To be noted: series mostly up to 92.2 µM. In a few lines: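 HepG2, 2,000 cells/well, overnight attachment; cpd or DMSO 1 hr, 37C/5% CO2; Mito-MPS dye 30 min, 37C; fluorescence monomer (490/535) and aggregate (540/590).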
Assay [11] is described as follows: qHTS assay for small molecule disruptors of the mitochondrial membrane potential - 5 hr assay (AID 651755). Also: % is scaled to controls: 0 for no effect and ±100 for the full control effect; nearly all actives have a fitted effect of over 40% in size. To be noted: JC-1-type ratio dye; series mostly up to 92.2 µM. In a few lines: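 HepG2 cells, attached overnight at 37C, were exposed to compound or DMSO for 5 hr at 37C, 5% CO2. Mito-MPS dye was then added for 30 min, and fluorescence read at 490/535 nm (monomers) and 540/590 nm (aggregates).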

The target in assay [12] is Tumor necrosis factor (Homo sapiens) (UniProt P01375). The assay is described as follows: qHTS assay to identify small molecules that stimulate Tumor Necrosis Factor-alpha (TNF-alpha) secretion (AID 651757; active = well fitted curve in the direction sought with a large enough effect in the signal ratio; the % refers to the signal ratio; also: 0% is about no effect). To be noted: Human cells, HTRF 665/615 ratio; series mostly up to 92.2 µM. Summed up:
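Read-out is HTRF, a TR-FRET sandwich of cryptate- and XL665-labeled anti-TNF-alpha antibodies detecting cytokine secreted by THP-1 cells. Cells had been incubated with test compounds at 37 C for 17 hrs beforehand.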

Assay [13] is described as follows: qHTS assay for environmental chemicals that activate the Aryl hydrocarbon Receptor (AhR) signaling pathway (AID 651777; active = well fitted curve in the direction sought with a large enough effect; an effect the other way counts as inactive or inconclusive; also: % of control where 0% means no effect; nearly all actives have a fitted effect of over 15% in size). To be noted: 1A2-DRE human hepatoma cells, luciferase, 24 h; activation: stronger effect = higher value. Summed up: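 AhR activation is scored as a rise in luciferase from a stable DRE–CYP1A2 promoter construct in human hepatoma cells. Treatment lasts 24 hr at 37 C; detection uses One-Glo after 30 min at room temperature.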

In assay [14] the target is Peroxisome proliferator-activated receptor alpha (Homo sapiens) (UniProt Q07869). The assay is described as follows: qHTS assay for small molecule agonists of the peroxisome proliferator-activated receptor alpha (PPARalpha) signaling pathway (AID 651778; active = well fitted curve in the direction sought with a large enough effect; an effect the other way counts as inactive or inconclusive; also: % of control where 0% means no effect). To be noted: PathHunter PPARalpha complementation, chemiluminescence, 6 h; stronger effect = higher value. In a few lines:
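Cells plated at 2,000/well and held overnight at 37 C, 5% CO2, then compound added by pin tool for 6 hr; after PathHunter detection reagent and 60 min at room temperature, chemiluminescence from enzyme complementation was read.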

Assay [15] addresses Nuclear receptor ROR-gamma (Homo sapiens) (UniProt P51449). Nature of the assay: qHTS assay for small molecule antagonists of the retinoid-related orphan receptor gamma (ROR-gamma) signaling pathway (AID 651802; active = well fitted curve in the direction sought with a large enough effect; an effect the other way counts as inactive or inconclusive;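 also: luciferase reporter luminescence driven by ROR response element; % is scaled to controls: 0 for no effect and ±100 for the full control effect; nearly all actives have a fitted effect of over 60% in size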). To be noted: ROR-gamma antagonist cell reporter assay; series mostly up to 92.2 µM. In a few lines:
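CHO, TET-inducible ROR + RORE-LUC reporter, 1536-well qHTS. Compound pinned, doxycycline added, 16hr 37C/5% CO2. ONE-Glo, 30 min RT, luminescence; signal drop scored as antagonism.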

Assay [16] can be described thus: qHTS assay for small molecule agonists of the antioxidant response element (ARE) signaling pathway measured by Nrf2-dependant transcriptional activity (AID 720636; active = well fitted curve in the direction sought with a large enough effect in the repeat runs; an effect the other way counts as inactive or inconclusive; also: % of control where 0% means no effect). To be noted: ARE-luc HepG2, Nrf2 luciferase reporter, 16 h; series mostly up to 92.4 µM. Summed up: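 First, ARE-luc HepG2 cells attached for 6 hr at 37 C in 1% dialyzed FBS medium. Next, compound or DMSO was added and incubated 16 hr. Finally, ONE-Glo reagent was added and luminescence measured after 30 min.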

The nature of assay [17]: qHTS assay for small molecule antagonists of the retinoid-related orphan receptor gamma (ROR-gamma) signaling pathway - cell viability counter screen (AID 720652; active = well fitted curve in the direction sought with a large enough effect in the repeat runs; an effect the other way counts as inactive or inconclusive;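 also: compound exposure lasted 16 hr before ATP read; % is scaled to controls: 0 for no effect and ±100 for the full control effect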). To be noted: RORgamma reporter cell line viability counter screen; series mostly up to 92.2 µM. In a few lines: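 Luminescence from CellTiter-Glo after 30 min at room temperature reported cellular ATP as the cytotoxicity measure. Cells were the CHO reporter line with doxycycline-induced ROR-gamma expression, exposed to compound for 16 hr at 37 C.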

Assay [18] in a line: qHTS assay for small molecule agonists of the antioxidant response element (ARE) signaling pathway measured by Nrf2-dependant transcriptional activity - cell viability counter screen (AID 720653; active = well fitted curve in the direction sought with a large enough effect in the repeat runs; an effect the other way counts as inactive or inconclusive; also: % is scaled to controls: 0 for no effect and ±100 for the full control effect). To be noted: ARE-bla HepG2 viability, CellTiter-Glo ATP luminescence, 16 h; stronger effect = lower value. Summed up:
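ARE-bla HepG2 cells (2,000/well) rested 5 hrs at 37C/5% CO2, then exposed to compounds in DMSO for 16 hrs. Viability was read in the same wells as intracellular ATP by luminescence, 30 min at room temperature after reagent addition.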

A short description of assay [19]: qHTS assay for small molecule agonists of the antioxidant response element (ARE) signaling pathway (AID 651741; active = well fitted activation curve with a large enough effect in the signal ratio; the % refers to the signal ratio; also: % of control where 0% means no effect). To be noted: HepG2 ARE-bla reporter, beta-lactamase FRET ratio, 16 h; series mostly up to 96 µM. Summed up:
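Compounds in DMSO are pinned onto HepG2 ARE-bla cells (2,000/well) that were preincubated 5 h; plates stay 16 h at 37 C, then beta-lactamase activity is detected with LiveBLAzer B/G substrate by fluorescence.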

A short description of assay [20]: qHTS assay to identify small molecules that stimulate interleukin-8 (IL-8) secretion (AID 651758; active = well fitted activation curve with a large enough effect in the signal ratio; the % refers to the signal ratio; also: 0% is about no effect). To be noted: HTRF ratio (665/615); series mostly up to 92.2 µM. Summed up: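 THP-1, 2000 cells/well; cpd 16 h, 37 C; add cryptate + XL665 anti-IL-8 Abs; RT 1-3 h; TR-FRET read.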

SMILES strings stand for the structures. Results filed as inconclusive are left out. Active and inactive are the calls of the source. Unless noted, calls follow the shape of the full dose curve.

Chain of Tumor necrosis factor (Homo sapiens) (P01375 whole entry, looked up): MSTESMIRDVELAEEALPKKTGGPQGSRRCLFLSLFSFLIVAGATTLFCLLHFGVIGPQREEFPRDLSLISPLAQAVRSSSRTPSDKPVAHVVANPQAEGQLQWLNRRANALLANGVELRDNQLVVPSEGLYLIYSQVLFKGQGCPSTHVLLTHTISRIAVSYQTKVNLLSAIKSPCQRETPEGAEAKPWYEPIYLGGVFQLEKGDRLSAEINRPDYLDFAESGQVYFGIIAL
Chain of Voltage-gated inwardly rectifying potassium channel KCNH2 (Homo sapiens) (Q12809 whole entry, looked up): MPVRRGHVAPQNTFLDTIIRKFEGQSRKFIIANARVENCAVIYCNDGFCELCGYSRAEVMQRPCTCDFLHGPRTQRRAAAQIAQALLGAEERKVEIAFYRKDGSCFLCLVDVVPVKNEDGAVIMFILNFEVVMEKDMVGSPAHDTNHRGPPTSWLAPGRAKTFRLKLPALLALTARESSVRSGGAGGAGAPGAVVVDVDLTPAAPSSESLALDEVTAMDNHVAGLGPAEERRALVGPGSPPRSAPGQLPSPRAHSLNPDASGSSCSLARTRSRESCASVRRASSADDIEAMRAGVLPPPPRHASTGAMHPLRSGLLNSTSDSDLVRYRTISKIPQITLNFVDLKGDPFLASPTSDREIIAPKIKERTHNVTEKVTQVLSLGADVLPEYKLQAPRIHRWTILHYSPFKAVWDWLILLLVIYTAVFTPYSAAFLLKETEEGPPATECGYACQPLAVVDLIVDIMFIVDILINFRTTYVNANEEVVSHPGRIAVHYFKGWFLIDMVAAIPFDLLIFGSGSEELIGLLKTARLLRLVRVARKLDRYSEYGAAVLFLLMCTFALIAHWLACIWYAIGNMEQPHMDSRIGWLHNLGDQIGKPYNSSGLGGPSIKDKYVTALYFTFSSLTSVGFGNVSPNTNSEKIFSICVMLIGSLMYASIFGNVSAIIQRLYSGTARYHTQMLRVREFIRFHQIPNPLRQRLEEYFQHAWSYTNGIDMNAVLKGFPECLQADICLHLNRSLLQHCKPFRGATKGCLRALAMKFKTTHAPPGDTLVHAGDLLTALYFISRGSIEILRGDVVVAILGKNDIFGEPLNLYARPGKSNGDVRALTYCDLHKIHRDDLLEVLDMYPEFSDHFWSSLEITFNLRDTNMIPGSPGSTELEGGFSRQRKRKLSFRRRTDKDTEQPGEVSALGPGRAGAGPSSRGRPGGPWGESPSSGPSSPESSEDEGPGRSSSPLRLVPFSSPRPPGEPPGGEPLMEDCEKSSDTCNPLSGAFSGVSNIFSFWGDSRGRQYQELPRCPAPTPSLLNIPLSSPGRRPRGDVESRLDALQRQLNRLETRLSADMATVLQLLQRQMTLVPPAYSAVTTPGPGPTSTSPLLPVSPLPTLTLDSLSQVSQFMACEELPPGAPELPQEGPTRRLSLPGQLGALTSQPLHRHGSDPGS
Chain of Nuclear receptor ROR-gamma (Homo sapiens) (P51449 whole entry, looked up): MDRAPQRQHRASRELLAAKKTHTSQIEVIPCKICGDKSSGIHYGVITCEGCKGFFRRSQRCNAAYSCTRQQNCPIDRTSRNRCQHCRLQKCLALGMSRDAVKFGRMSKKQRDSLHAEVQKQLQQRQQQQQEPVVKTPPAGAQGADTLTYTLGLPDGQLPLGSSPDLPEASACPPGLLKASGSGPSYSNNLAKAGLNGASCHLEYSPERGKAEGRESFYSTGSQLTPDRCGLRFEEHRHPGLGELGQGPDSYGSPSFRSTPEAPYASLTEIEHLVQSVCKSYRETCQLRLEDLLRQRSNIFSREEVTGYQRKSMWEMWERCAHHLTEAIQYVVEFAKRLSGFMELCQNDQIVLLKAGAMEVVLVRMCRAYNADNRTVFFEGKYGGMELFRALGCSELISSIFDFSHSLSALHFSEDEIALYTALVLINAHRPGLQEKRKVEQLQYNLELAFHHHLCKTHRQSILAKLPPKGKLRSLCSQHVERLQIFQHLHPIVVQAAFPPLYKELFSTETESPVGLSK
Chain of Peroxisome proliferator-activated receptor alpha (Homo sapiens) (Q07869 whole entry, looked up): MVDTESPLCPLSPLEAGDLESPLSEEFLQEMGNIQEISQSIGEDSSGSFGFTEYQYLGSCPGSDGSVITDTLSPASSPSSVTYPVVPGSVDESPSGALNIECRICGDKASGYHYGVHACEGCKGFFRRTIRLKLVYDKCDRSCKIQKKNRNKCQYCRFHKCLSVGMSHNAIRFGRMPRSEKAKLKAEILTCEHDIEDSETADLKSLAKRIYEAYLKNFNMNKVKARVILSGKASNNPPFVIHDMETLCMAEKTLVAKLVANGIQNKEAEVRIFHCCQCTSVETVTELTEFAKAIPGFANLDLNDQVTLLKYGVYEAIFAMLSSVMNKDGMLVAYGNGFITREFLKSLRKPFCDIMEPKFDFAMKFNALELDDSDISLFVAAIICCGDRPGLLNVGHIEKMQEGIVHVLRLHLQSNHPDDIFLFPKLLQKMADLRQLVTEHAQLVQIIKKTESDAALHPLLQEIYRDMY

For `CC(C)CCOC(=O)/C=C/c1ccccc1`, the max response in assay [1] was 7.69%; in assay [4], 5.75%; in [5], -10.7% (inactive); in assay [14], 0.372% (inactive); in assay [18] it was 5.13% (inactive). Moreover, the compound was called inactive in assay [2], in assay [3] and in assay [16]. Also, in [6], the activity change % (negative = inhibition) is -18.5% (inactive). Further, in assay [7], the Potency was 22.4 µM (active). Besides, the activation in assay [8] was 1.36% (inactive); in assay [9] it was -1.28% (inactive); in [13] it was 0.411% (inactive). In addition, the Potency entry in assay [10], in [11], in assay [12], in assay [15] and in [17] was “inactive” in each case.

On to `CCCCC(C=O)CC` (stereo not drawn), for which the max response in assay [1] was 4.08%; in [4] it was 2.69%; in assay [5] it was 7.22% (inactive); in assay [14], -5.44% (inactive); in [18] it was 4.13% (inactive). The result in [2], in assay [3] and in assay [16] was inactive. Further, the activity change % (negative = inhibition) in [6] was 14.6% (inactive). Further, the Potency entry in assay [7], in assay [19], in assay [10], in [11], in assay [12] and in assay [15] was “inactive” each time. Moreover, the Potency result in [17] was “inactive”. In addition, the activation in assay [9] is -0.855% (inactive); in [13], 0.316% (inactive).

Regarding `O=C1C=CCCC1`, the max response in assay [1] was 8.41%; in [4], -1.74%; in [5] it was -1.33% (inactive); in assay [14], 2.89% (inactive); in assay [18], 4.99% (inactive). Also, the compound was called inactive in [2], in assay [3] and in assay [16]. Further, in assay [6], the activity change % (negative = inhibition) was -3.89% (inactive). The Potency result in assay [7], in assay [10], in [11], in assay [12], in assay [15] and in [17] was “inactive” in each case. For the same compound, the results for the activation in assay [8], in assay [9] and in assay [13] were -3.28% (inactive), -0.0951% (inactive) and 0.397% (inactive), respectively.

As to `CCCCC(CC)C(=O)O` (stereo not drawn), the max response in [1] was 12.4%; in assay [4] it was -3.23%; in assay [5] it was 4.48% (inactive); in assay [14], -2.43% (inactive); in assay [18] it was -5.11% (inactive). For the same compound, the compound was called inactive in [2], in [3] and in assay [16]. In addition, in assay [6], the activity change % (negative = inhibition) was -2.96% (inactive). Besides, the Potency entry in assay [7], in [19], in [10], in assay [12], in assay [15] and in assay [17] was “inactive” throughout.

On to `CCOc1cc(OCC)c(C(C)=O)cc1OCC`, for which the max response in [1] was 4.48%; in assay [4] it was 1.94%; in assay [5], 7.64% (inactive); in [14], 0.501% (inactive). For the same compound, the call in assay [2], in assay [3] and in [16] was inactive. Moreover, in assay [6], the activity change % (negative = inhibition) was -7.72% (inactive). Besides, the Potency entry in [7], in assay [10], in [11], in assay [12], in assay [20] and in assay [15] was “inactive” in each case. Further, in assay [17], the Potency result was “inactive”. Moreover, the figures for the activation in assay [8], in assay [9] and in assay [13] were -3.93% (inactive), 2.04% (inactive) and 3.71% (inactive), respectively.

With `CC(C)(C)OCC1CO1` (stereo not drawn), the max response in assay [1] was -14.1%; in [4], -6.46%; in assay [5], -4.17% (inactive); in [14] it was -5.74% (inactive). Moreover, the compound was called inactive in assay [2] and in assay [3]. Besides, in [6], the activity change % (negative = inhibition) is 13.4% (inactive). In addition, the Potency result in assay [7], in assay [10], in assay [11], in assay [12] and in [17] was “inactive” in each case. The activation in [8] was 0.176% (inactive); in assay [9] it was 0.44% (inactive); in assay [13], 2.26% (inactive).

For `Nc1ccccc1S(=O)(=O)O`, the max response was 0.0246% in [1]; -2.85% in [4]; 1.63% (inactive) in [5]; -3.61% (inactive) in assay [14]; -0.944% (inactive) in assay [18]. Further, the compound was called inactive in assay [2] and in assay [3]. Besides, the activity change % (negative = inhibition) in assay [6] was 5.88% (inactive). For the same compound, the Potency entry in assay [7], in assay [10], in assay [11], in assay [12] and in assay [15] was “inactive” in each case. The activation in assay [8] is -0.779% (inactive); in assay [9], -0.0968% (inactive); in assay [13], -0.162% (inactive).

These data come from PubChem BioAssay (NCATS).
